The target in assay [1] is Lysosomal acid glucosylceramidase (Homo sapiens) (UniProt P04062). Briefly: Glucocerebrosidase-p2 (AID 348; in the data active = potency below about 10 µM; note: potency is the fitted concentration of half-maximal effect). The settings on record: purified GBA, blue fluorogenic substrate, 40 min. Put shortly: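 Normal human glucocerebrosidase (0.2 nM) with blue fluorogenic substrate (80 uM final) in citrate/phosphate pH 5.9 with 10mM sodium taurocholate, 0.01% tween-20; 40 min RT, NaOH/glycine stop; fluorescence Ex 365/Em 440; AC50 from a titration from 0.6 nM upwards.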
Chain of Lysosomal acid glucosylceramidase (Homo sapiens) (P04062 whole entry, looked up): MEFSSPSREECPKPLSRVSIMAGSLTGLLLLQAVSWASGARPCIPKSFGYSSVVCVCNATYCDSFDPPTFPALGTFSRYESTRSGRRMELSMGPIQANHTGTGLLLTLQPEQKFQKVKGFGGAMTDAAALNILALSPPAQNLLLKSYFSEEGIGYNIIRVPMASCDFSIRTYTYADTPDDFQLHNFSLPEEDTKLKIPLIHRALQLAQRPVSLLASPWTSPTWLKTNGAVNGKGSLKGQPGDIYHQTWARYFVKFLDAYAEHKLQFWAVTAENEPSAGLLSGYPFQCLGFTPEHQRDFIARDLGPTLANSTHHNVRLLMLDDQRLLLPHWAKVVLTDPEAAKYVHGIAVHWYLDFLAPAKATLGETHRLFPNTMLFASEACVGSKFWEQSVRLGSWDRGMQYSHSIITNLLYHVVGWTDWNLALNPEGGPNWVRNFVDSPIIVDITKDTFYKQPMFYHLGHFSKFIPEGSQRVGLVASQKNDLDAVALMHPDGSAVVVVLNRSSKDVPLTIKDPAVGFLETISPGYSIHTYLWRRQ

A short description of assay [2]: AP1 Signaling Pathway (AID 357; active = well fitted curve in either direction with a large enough effect, not every such curve was filed as active;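 note: ME-180 reporter cells stimulated with EGF at its EC50 level; % is set by controls: 0 for no effect and ±100 for the full control effect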). The conditions noted are these: ME-180 AP-1-bla reporter, EGF-induced, beta-lactamase ratio, 5 h; at 7.69 µM (top of the series) unless noted. Put shortly:
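Read-out was the 460nm/530nm emission ratio (excitation 405nm) after CCF4 loading for 2.5 hours at room temperature. Cells carried an AP-1-driven beta-lactamase reporter, were stimulated with EC50 EGF plus compound for 5 hours, and AC50 values came from titrations.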

Assay [3] has as its target Cytochrome P450 1A2 (Homo sapiens) (UniProt P05177). The assay can be described thus: p450-cyp1a2 (AID 410; calls by dose curve; note: potency is the fitted concentration of half-maximal effect;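 for activity change, negative = inhibition: -100% = full effect of reference inhibitor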). The settings on record: recombinant CYP1A2, luciferin-ME demethylation, luminescence; series mostly up to 57 µM. The method in brief: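 Luminescent demethylation readout: Luciferin-ME (100uM, equal to Km) turned over by 20nM CYP1A2 for 60 min at room temperature after NADPH regeneration addition, following 10 min compound preincubation. Normalization used 57 uM furafylline as full inhibition.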

The nature of assay [4]: NFAT Signaling Pathway (AID 444; active = well fitted curve in either direction with a large enough effect, not every such curve was filed as active;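 note: carbachol stimulus at about its EC50 of 1 µM final; % is set by controls: 0 for no effect and ±100 for the full control effect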). The settings on record: Jurkat NFAT-bla M1, carbachol, beta-lactamase ratio, 5 h; at 7.69 µM (top of the series) unless noted. The method in brief: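 Jurkat cells carrying an NFAT-driven β-lactamase reporter and co-transfected muscarinic M1 receptor were treated with compound plus carbachol (1 uM final, an EC50 level) for 5 h at 37 °C. CCF4 loading followed for 1 h at RT; 460/530 nm ratio gave %activity.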

Assay [5] has as its target Glucocorticoid receptor (Homo sapiens) (UniProt P04150). The assay can be described thus: GR-GFP Redistribution (AID 450;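 active = compounds whose dose series gives a full or clear partial fitted curve of increased nuclear translocation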; note: potency is the fitted concentration of half-maximal effect). The settings on record: U2OS GR-GFP nuclear translocation, laser cytometry, 2 h.
For assay [6] the target is unchanged. Briefly: GR-EFC Redistribution (AID 451; calls by dose curve; note: potency is the fitted concentration of half-maximal effect). The settings on record: CHO-K1 GR-EFC translocation, beta-gal luminescence, 2 h. The method in brief: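 CHO-K1 cells stably expressing nuclear-localized β-gal enzyme acceptor and GR fused C-terminally to the enzyme donor fragment; ligand-driven nuclear translocation restores β-gal by complementation. Compounds titrated up to 46 uM final, 2 h at 37 °C; luminescence read.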

In assay [7] the target is Mitogen-activated protein kinase 10 (Mus musculus) (UniProt Q61831). The assay can be described thus: JNK3 AlphaScreen Assay (AID 530; active = well fitted curve in either direction with a large enough effect, not every such curve was filed as active;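 note: kinase came from lysate of stimulated human HepG2 cells; signal reports phosphorylation of biotinylated GST-cJun 1-79 at Ser73 with 10 µM ATP; % is set by controls: 0 for no effect and ±100 for the full control effect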). The settings on record: JNK3 lysate, c-Jun phosphorylation; series mostly up to 57.1 µM. The method in brief:
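Phosphorylation of biotinylated GST-cJun(1-79) at Ser73 is measured by AlphaScreen proximity luminescence. Enzyme is JNK3 in HepG2 lysates activated with interleukin-1beta and tumor necrosis factor alpha; ATP is 10 uM final.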
On the technique in general: Bead proximity is the source of the signal in Alpha formats.

The target in assay [8] is Cytochrome P450 3A4 (Homo sapiens) (UniProt P08684). Briefly: qHTS Assay for Inhibitors and Substrates of Cytochrome P450 3A4 (AID 884). Note: potency is the fitted concentration of half-maximal effect; nearly all actives have a fitted effect of over 50% in size. The settings on record: recombinant CYP3A4, Luciferin-PPXE luminescence; series mostly up to 57.1 µM. Put shortly:
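Luminescent readout of luciferin produced by CYP3A4 (20 nM) dealkylation of Luciferin-PPXE, 25 uM (its KM). NADPH-driven reaction ran 60 min at RT after 10 min compound preincubation; data scaled to 57 uM ketoconazole as 100% inhibition.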
(In qHTS, concentration-response curves come from the screen itself.)

Assay [9] shares this target. The assay can be described thus: qHTS Assay for Activators of Cytochrome P450 3A4 (AID 885). Note: nearly all actives have a fitted effect of over 65% in size. The conditions noted are these: recombinant CYP3A4, Luciferin-PPXE luminescence, 60 min; series mostly up to 57.1 µM. Put shortly: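 Using 20nM recombinant human CYP3A4 in potassium phosphate (200mM), substrate Luciferin-PPXE at 25uM, luminescent luciferin detection followed a 60-min RT NADPH reaction; data scaled to 57 uM ketoconazole.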

Assay [10] concerns the target Cytochrome P450 2C19 (Homo sapiens) (UniProt P33261). The assay can be described thus: qHTS Assay for Inhibitors and Substrates of Cytochrome P450 2C19 (AID 899). Note: potency is the fitted concentration of half-maximal effect; nearly all actives have a fitted effect of over 60% in size. The settings on record: recombinant CYP2C19, luciferin-H EGE luminescence; series mostly up to 57.1 µM. The method in brief:
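In 50mM KPO4, the reaction held 5nM enzyme and KM-level (10uM) Luciferin-H EGE; it ran 60 min at 37C after NADPH regeneration and a 10 min compound preincubation. Luminescence values were scaled to 57uM ketoconazole as complete inhibition.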

Assay [11] can be described thus: qHTS Assay for Lipid Storage Modulators (AID 1519; calls by dose curve; note: potency is the fitted concentration of half-maximal effect). The settings on record: Drosophila S3 cells, BODIPY lipid droplet/cell ratio, laser cytometry, cells loaded with oleic acid; for activity change, negative = inhibition: at 57.5 µM (top of the series). Put shortly: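 Cells seeded at 5,000 per well were treated with compounds over a concentration series and loaded with oleic acid (400 uM, as added). Lipid droplet fluorescence (488 nm excitation, 500-530 nm channel) was read by laser-scanning cytometry and normalized to 20 uM Triacsin C.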

In assay [12] the target is Dual specificity protein kinase CLK4 (Homo sapiens) (UniProt Q9HAZ1). The assay can be described thus: qHTS Assay for Inhibitors of CDC-like Kinase 4 (ADP-Glo Assay) (AID 1771). Note: nearly all actives have a fitted effect of over 70% in size. Note: potency is the fitted concentration of half-maximal effect. The settings on record: recombinant CLK4, ADP-Glo luminescence; series mostly up to 80 µM. Put shortly: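 ADP production was read by ADP-Glo luminescence after residual ATP depletion, following 1 h room-temperature reaction of 25 nM Clk4, 1 uM ATP and 100 uM RS peptide with MgCl2, EGTA, DTT and Triton X-100.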
Chain of Dual specificity protein kinase CLK4 (Homo sapiens) (Q9HAZ1 whole entry, looked up): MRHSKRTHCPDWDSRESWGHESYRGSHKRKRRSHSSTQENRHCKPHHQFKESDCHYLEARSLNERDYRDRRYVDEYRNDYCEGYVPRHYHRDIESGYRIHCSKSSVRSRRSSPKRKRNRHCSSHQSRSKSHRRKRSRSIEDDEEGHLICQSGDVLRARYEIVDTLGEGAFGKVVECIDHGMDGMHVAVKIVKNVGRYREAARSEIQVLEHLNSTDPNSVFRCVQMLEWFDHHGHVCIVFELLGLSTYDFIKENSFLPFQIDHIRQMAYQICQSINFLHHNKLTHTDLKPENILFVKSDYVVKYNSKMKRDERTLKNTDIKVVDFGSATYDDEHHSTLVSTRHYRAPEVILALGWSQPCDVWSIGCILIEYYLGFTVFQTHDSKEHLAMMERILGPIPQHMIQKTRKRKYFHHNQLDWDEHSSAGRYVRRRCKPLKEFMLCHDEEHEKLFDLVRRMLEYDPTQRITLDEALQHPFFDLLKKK

The target is the same in assay [13]. The assay can be described thus: qHTS Assay for Inhibitors of CDC-like Kinase 4 (ADP-FP Assay) (AID 1795). Note: nearly all actives have a fitted effect of over 60% in size. Note: potency is the fitted concentration of half-maximal effect. The conditions noted are these: Transcreener ADP fluorescence polarization; series mostly up to 50 µM. The method in brief: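 Inhibition of ADP formation by 6.25 nM Clk4 is measured using 1 uM ATP and 100 uM RS repeat peptide over one hour. Produced ADP displaces a fluorescent tracer from antibody, lowering polarization.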

In assay [14] the target is Ubiquitin carboxyl-terminal hydrolase 1 (Homo sapiens) (UniProt O94782). Briefly: Inhibitors of USP1/UAF1: Pilot qHTS (AID 504865).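 Note: rhodamine fluorescence freed from ubiquitin-rhodamine substrate followed over time; top concentration of the series differs between compounds; % is set by controls: 0 for no effect and ±100 for the full control effect; nearly all actives have a fitted effect of over 35% in size.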 The conditions noted are these: purified USP1/UAF1, Ub-rhodamine cleavage fluorescence; series mostly up to 54.9 µM. The method in brief: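 Kinetic fluorescence assay: 1nM USP1/UAF1, 15 min compound preincubation, then 150nM Ub-Rho; 480/540 nm.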
Chain of Ubiquitin carboxyl-terminal hydrolase 1 (Homo sapiens) (O94782 whole entry, looked up): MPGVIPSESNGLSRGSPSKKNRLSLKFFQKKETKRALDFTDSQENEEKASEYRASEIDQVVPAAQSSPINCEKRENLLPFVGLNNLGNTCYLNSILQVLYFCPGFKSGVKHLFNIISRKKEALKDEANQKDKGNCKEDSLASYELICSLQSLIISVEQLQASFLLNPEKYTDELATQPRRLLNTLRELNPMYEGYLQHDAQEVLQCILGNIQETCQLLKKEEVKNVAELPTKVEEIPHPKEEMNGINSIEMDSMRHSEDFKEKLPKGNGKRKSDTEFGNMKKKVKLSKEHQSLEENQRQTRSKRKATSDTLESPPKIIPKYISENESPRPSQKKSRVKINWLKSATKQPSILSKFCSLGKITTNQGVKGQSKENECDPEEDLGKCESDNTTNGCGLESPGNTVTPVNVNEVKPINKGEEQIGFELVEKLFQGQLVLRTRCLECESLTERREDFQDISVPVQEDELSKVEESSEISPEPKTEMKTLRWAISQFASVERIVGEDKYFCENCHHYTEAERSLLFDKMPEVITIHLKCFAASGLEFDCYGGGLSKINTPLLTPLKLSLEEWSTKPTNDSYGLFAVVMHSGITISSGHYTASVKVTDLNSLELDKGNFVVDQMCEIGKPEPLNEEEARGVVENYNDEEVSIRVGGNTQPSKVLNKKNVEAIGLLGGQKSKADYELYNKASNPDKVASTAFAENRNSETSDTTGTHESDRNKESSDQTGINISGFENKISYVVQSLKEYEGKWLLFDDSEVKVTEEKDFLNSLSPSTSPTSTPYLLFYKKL

Assay [15] can be described thus: Primary qHTS for small molecule stabilizers of the endoplasmic reticulum resident proteome: Secreted ER Calcium Modulated Protein (SERCaMP) assay (AID 1508630). Note: % is set by controls: 0 for no effect and ±100 for the full control effect. The conditions noted are these: SH-SY5Y GLuc-SERCaMP (Gaussia luciferase released on ER calcium loss) secretion, thapsigargin, luminescence; series mostly up to 38.4 µM. The method in brief: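 The SH-SY5Y reporter protocol was run at 3 concentrations up to 38.3 uM (primary) or 11 concentrations (follow-up): 16 h compound, 100 nM thapsigargin for 4 h, then extracellular luciferase luminescence.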

The nature of assay [16]: Stat Signaling Pathway (AID 446; active = well fitted curve in either direction with a large enough effect, not every such curve was filed as active). The conditions noted are these: ME-180 (cervical carcinoma) SIE beta-lactamase reporter, IL-6 stimulated, 5 h; at 7.69 µM (top of the series) unless noted. Put shortly:
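Overnight-plated ME-180 cells bearing a STAT Inducible Element beta-lactamase reporter; 5 h co-exposure to compound and 40 pM IL-6; values normalized to 300 pM IL-6 and 125 nM JAK inhibitor controls.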

Assay [17] deals with 3',5'-cyclic-AMP phosphodiesterase 4B (Homo sapiens) (UniProt Q07343). Briefly: qHTS Assay for Inhibitors of PDE-IV (AID 607; active = well fitted activation curve with a large enough effect in the main read-out, with a control signal flat, not every such curve was filed as active; note: % of control where 0% means no effect). The conditions noted are these: HEK293 ACTOne CNG channel cells, membrane potential fluorescence; series mostly up to 22.9 µM. The method in brief: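 Live HEK293 cells with a modified cyclic nucleotide-gated (CNG) channel report intracellular cAMP via membrane-potential dye fluorescence (ex 535/em 590 nm). Endogenous PDE-IV was targeted. Compounds were tested at up to 22.9 uM final; RO 20-1724 100 uM served as control.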
Chain of 3',5'-cyclic-AMP phosphodiesterase 4B (Homo sapiens) (Q07343 whole entry, looked up): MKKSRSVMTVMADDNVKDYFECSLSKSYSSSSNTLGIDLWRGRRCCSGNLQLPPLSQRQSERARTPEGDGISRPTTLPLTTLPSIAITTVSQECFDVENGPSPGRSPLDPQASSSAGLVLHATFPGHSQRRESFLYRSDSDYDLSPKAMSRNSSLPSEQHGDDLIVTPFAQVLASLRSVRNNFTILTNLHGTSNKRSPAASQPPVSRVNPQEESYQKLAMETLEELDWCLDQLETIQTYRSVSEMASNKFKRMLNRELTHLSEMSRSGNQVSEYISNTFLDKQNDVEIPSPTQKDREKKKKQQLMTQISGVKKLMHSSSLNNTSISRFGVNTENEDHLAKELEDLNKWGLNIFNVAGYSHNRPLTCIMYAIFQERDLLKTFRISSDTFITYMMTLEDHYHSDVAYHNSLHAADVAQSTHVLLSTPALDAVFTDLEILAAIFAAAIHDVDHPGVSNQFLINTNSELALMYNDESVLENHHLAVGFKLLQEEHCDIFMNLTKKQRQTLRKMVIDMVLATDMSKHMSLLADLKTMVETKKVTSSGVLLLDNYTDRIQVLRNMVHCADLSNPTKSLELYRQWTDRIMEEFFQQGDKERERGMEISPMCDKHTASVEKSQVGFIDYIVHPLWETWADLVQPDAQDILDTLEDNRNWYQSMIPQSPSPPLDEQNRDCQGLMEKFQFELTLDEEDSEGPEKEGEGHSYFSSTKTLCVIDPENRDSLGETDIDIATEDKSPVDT

The mark [18] stands for this setting: measured here: cell count channel max response.
Where [19] appears, read: measured here: lipid channel max response.

Inconclusive results are not listed. Calls of active or inactive are those of the source. Unless noted, calls come from the whole dose curve; as a rule, active = well fitted curve in the direction sought with a large enough effect; inconclusive = small, poorly fitted or top-dose-only effect, or another doubt; inactive = no such curve, though single readings can be large; an effect the other way counts as inactive or inconclusive.

Chain of Glucocorticoid receptor (Homo sapiens) (P04150 whole entry, looked up, the tested form may be a part): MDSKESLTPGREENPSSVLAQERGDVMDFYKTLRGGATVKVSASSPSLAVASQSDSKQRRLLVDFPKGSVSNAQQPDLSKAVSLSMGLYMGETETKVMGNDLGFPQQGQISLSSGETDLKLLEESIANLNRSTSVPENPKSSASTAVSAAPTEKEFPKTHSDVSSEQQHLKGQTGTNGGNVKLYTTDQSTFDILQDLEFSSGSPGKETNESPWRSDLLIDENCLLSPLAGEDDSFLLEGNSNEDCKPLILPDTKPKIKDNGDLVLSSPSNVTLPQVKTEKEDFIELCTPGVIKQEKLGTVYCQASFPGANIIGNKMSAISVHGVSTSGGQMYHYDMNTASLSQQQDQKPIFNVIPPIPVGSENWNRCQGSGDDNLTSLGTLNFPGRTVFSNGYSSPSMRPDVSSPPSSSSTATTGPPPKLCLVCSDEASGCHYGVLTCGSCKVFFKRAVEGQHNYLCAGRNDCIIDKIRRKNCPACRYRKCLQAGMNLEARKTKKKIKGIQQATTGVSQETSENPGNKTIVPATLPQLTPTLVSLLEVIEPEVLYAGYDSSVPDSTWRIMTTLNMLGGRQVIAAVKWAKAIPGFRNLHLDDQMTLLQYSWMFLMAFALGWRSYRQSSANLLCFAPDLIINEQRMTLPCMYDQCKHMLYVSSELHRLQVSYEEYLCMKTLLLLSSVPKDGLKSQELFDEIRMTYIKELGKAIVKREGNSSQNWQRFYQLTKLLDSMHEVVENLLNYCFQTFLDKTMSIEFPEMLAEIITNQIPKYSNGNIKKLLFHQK
Chain of Cytochrome P450 3A4 (Homo sapiens) (P08684 whole entry, looked up): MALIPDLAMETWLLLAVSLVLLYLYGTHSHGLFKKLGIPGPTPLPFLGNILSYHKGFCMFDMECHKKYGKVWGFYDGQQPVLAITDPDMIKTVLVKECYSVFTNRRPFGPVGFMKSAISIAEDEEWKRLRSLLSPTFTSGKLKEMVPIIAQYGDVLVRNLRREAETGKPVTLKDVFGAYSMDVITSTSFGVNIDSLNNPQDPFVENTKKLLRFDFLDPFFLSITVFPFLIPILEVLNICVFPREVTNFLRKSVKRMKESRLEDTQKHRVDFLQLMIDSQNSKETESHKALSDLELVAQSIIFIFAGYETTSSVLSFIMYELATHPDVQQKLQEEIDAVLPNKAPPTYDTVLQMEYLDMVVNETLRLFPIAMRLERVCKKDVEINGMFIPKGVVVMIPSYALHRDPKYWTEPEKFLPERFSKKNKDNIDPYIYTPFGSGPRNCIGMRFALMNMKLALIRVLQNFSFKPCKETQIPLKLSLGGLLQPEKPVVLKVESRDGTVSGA
Chain of Cytochrome P450 1A2 (Homo sapiens) (P05177 whole entry, looked up): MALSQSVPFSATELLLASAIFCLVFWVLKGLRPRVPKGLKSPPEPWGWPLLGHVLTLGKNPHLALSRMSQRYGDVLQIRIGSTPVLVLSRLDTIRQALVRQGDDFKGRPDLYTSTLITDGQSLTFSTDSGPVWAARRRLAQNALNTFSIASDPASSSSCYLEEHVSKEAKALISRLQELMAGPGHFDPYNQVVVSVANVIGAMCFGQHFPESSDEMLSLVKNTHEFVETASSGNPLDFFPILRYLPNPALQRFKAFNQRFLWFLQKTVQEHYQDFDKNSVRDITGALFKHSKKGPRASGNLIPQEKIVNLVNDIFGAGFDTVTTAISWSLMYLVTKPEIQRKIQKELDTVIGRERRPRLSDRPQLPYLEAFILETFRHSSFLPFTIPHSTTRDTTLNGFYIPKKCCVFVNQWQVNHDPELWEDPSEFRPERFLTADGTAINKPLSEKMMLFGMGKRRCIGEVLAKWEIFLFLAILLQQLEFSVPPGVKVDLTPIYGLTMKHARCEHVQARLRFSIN
Chain of Cytochrome P450 2C19 (Homo sapiens) (P33261 whole entry, looked up): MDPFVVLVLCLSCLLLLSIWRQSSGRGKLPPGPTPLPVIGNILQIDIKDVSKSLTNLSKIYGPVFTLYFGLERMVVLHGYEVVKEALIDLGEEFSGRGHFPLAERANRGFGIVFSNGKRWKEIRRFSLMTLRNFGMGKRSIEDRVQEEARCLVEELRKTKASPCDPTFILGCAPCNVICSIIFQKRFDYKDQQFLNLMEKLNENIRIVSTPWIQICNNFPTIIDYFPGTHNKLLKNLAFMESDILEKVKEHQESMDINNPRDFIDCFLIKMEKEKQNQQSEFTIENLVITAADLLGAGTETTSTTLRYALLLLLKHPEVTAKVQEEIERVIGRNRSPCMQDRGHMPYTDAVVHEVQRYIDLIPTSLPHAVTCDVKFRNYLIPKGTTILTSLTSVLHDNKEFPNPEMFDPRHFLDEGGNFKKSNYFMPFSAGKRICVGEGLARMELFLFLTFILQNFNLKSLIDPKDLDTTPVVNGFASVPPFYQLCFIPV

Consider `Cc1ccccc1-c1ccc2ncnc(NC3CC3)c2c1`, for which the Potency in assay [1] is > 11.4 µM (inactive); in assay [3], 0.126 µM (active); in assay [5] it was > 46 µM (inactive); in assay [6], > 46 µM (inactive); in assay [8] it was 3.16 µM (active); in assay [10] it was 1.26 µM (active). Also, the Potency was 7.08 µM (active) in assay [12] and 12.6 µM (active) in assay [13]. For the same compound, the activity change, negative = inhibition in assay [2] was 5.4% (inactive); in assay [4], 3.53% (inactive); in [11] it was -3.61% (inactive). Besides, the outcome in assay [7] was inactive. The Potency result in assay [9], in [14] and in assay [15] was “inactive” each time. The max response in assay [11] (setting [18]) is 4.35%; in assay [11] (setting [19]), -0.878%.

In the case of `CCNc1ncc2nc(C)c(=O)n(Cc3ccc(F)cc3)c2n1`, the Potency in assay [1] was > 11.4 µM (inactive); in assay [3], 1.58 µM (active); in [5] it was > 9.22 µM (inactive); in [6] it was > 46 µM (inactive); in [12], 15.8 µM (active). Further, the activity change, negative = inhibition was -0.98% (inactive) in [2], -0.858% (inactive) in assay [4] and 3.29% (inactive) in assay [11]. For the same compound, in assay [16], the activity, negative = inhibition is -2.29% (inactive). In [7], the compound was called inactive. Besides, the Potency entry in [17], in [9] and in assay [15] was “inactive” throughout. Moreover, the values for the max response in assay [11] (setting [18]) and in [11] (setting [19]) were 23.4% and 24.2%, respectively.

Turning to `Cn1c(=O)cnc2cnc(OCc3ccccc3)nc21`, the Potency was > 11.4 µM (inactive) in assay [1], > 9.22 µM (inactive) in assay [5], > 46 µM (inactive) in assay [6] and 20 µM (active) in assay [12]. For the same compound, the activity change, negative = inhibition in assay [2] was -10.8% (inactive); in assay [4], 0.699% (inactive); in assay [11], 9.09% (inactive). In [16], the activity, negative = inhibition is -10.5% (inactive). The compound was classed as inactive in [7]. In addition, the Potency entry in assay [17], in assay [14] and in assay [15] was “inactive” each time. Also, the max response in assay [11] (setting [18]) came to 18.8%; in assay [11] (setting [19]), 26%.

In the case of `COc1ccc(-c2nc3cnc(Nc4ccccc4)nc3n(C[C@H]3CCCO3)c2=O)cc1`, the Potency is > 11.4 µM (inactive) in assay [1], > 9.22 µM (inactive) in assay [5], > 46 µM (inactive) in [6] and 11.2 µM (active) in assay [11]. Also, in assay [2], the activity change, negative = inhibition was 26.1% (inactive). The call in [7] was inactive. Besides, the figures for the max response in assay [11] (setting [18]) and in assay [11] (setting [19]) were 2.79% and -87.2%, respectively. The Potency entry in [12], in [13], in assay [14] and in assay [15] was “inactive” in each case.

Turning to `CN(C)C(=O)c1ccc(-c2cncnc2N2CCNCC2)cc1`, the Potency in assay [1] was > 11.4 µM (inactive); in assay [5], > 46 µM (inactive); in [6], > 46 µM (inactive). Further, the activity change, negative = inhibition in assay [2] was -5.59% (inactive); in assay [4], 10.6% (inactive); in assay [11] it was 5.34% (inactive). Besides, the Potency result in assay [3], in assay [17], in assay [12], in assay [13], in assay [14] and in [15] was “inactive” each time. For the same compound, the activity, negative = inhibition in assay [16] was 9.81% (inactive). The compound was called inactive in assay [7]. In addition, the max response was 16.8% in [11] (setting [18]) and 20.2% in [11] (setting [19]).

Turning to `Cc1nc2cnc(Nc3ccccc3)nc2n(C2CC2)c1=O`, the Potency in assay [1] was > 11.4 µM (inactive); in [3] it was 1 µM (active); in assay [5], > 9.22 µM (inactive); in [6] it was > 46 µM (inactive); in [12], 6.31 µM (active). The activity change, negative = inhibition in assay [2] was -25.6% (inactive); in assay [4], 1.3% (inactive); in assay [11] it was -15.4% (inactive). In assay [16], the activity, negative = inhibition is -10.8% (inactive). Further, the outcome in [7] was inactive. Besides, the Potency entry in [17] and in assay [15] was “inactive” in each case. Moreover, the max response in [11] (setting [18]) was -13.6%; in assay [11] (setting [19]) it was -28.8%.

(Values after PubChem BioAssay (NCATS).)
